# Rows were chosen to be rich in hits. Some 9.3% of all compounds tested hit in one or more screens of this group.
# ELG1 genotox – genotoxicity induction in ELG1-luciferase HEK293T cells; HEK293T ELG1-luciferase reporter, luminescence, 16 h; Potency, µM (highest dose often 46 µM), most hits filed as activators; hit rate 1.3% among 330,000; AID 504466; further: nearly all actives have a fitted effect of over 60% in size
#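 DMSO vehicle served as control against compound-treated ELG1-luciferase HEK293T cells; exposure lasted 16 hr at 37 °C and 5% CO2, followed by ONE-Glo luminescence detection after 30 min.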
# NPC1 prom act – activates the NPC1 promoter | Huh7 NPC1 promoter luciferase reporter, 24 h | Potency, µM (titrated, usually from 9.22 µM), usual class: activators | hit rate 2.4% among 320,000 | AID 485313; further: nearly all actives have a fitted effect of over 60% in size
#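 Luminescence read-out of NPC1 promoter-driven luciferase in stably transfected Huh7 cells; compounds delivered in DMSO and left 24 h at 37C, 5% CO2, qHTS titration format.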
# Rab9 promoter act – Rab9 promoter activation. hit rate 2.8% among 320,000. Potency, µM (top dose mostly 9.22 µM), most hits filed as activators. Huh7 Rab9 promoter-luciferase reporter, luminescence, 24 h; further: nearly all actives have a fitted effect of over 60% in size
#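 Rab9 promoter-driven luciferase in stably transfected Huh7 cells; 1500 cells/well rested 2 h, exposed to compound in DMSO for 24 h at 37 °C, 5% CO2. Luminescence read 10 min after adding luciferase reagent at ambient temperature.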
# SMN2 splice enh – increases expression of the SMN2 splice variant. hit rate 2.8% among 210,000. Potency, µM (top dose mostly 46.1 µM), actives largely listed as activators. HEK293 SMN2-luciferase splicing reporter, luminescence, 30-36 h; further: nearly all actives have a fitted effect of over 55% in size
#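 HEK293 cells carry an SMN2 […]–luciferase reporter in which exon 7 inclusion puts luciferase in frame. Cells were plated 10-12 h before compound addition, then incubated 30-36 h at 37C. ONE-Glo luminescence was read; sodium butyrate at 4.5 mM final served as control.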
# ELG1 DNA repair – ELG1-dependent DNA repair inhibition. HEK293T ELG1-luciferase reporter, luminescence, 16 h; DNA damage induced by 5-fluorouridine. Potency, µM (top dose mostly 46.1 µM), usual class: inhibitors. hit rate 2.3% among 330,000; further: nearly all actives have a fitted effect of over 55% in size
#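 Reporter activity after DNA damage by 5-fluorouridine is monitored. Compound-treated cells incubate 16 hr at 37 °C, then ONE-Glo is added for 30 min before luminescence reading.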
# FLuc counter – inhibits or activates purified firefly luciferase, miR-21 counter-screen | P08659 | purified FLuc, Km substrates, luminescence inhibition | Potency, µM (top dose mostly 57.5 µM), usual class: inhibitors | hit rate 6.9% among 360,000; further: nearly all actives have a fitted effect of over 55% in size
# Target sequence (P08659 whole entry, looked up): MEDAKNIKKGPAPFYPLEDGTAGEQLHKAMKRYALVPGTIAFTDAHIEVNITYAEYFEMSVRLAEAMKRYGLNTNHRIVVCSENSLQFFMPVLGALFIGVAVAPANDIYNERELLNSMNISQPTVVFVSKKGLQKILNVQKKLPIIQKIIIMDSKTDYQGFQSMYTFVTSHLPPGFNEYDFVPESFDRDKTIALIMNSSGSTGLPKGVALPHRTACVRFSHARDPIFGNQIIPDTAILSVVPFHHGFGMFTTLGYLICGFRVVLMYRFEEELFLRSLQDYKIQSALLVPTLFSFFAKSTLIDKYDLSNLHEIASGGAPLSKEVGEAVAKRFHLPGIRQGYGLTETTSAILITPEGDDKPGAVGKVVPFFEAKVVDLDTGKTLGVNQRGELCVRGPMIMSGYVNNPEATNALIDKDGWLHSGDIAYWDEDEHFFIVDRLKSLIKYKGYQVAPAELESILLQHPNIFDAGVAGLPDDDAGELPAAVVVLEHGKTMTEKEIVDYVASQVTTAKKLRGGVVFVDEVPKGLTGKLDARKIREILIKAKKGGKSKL
#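 Purified P. pyralis luciferase (10nM final) with 10uM D-luciferin and 10uM ATP (Km levels) in 50mM Tris acetate pH 7.5, 10mM Mg acetate, 0.01% Tween-20, 0.05% BSA; qHTS 6-point titration, ~60 µM downward; luminescence read.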
# Hits are given with their value; - = inactive; ? = inconclusive; . = not tested or not shown. The call rests on the fitted dose curve; in most records, active means well fitted curve in the direction sought with a large enough effect; inconclusive means small, poorly fitted or top-dose-only effect, or another doubt; inactive means no such curve, though single readings can be large; an effect the other way counts as inactive or inconclusive.
SMILES,ELG1 genotox,NPC1 prom act,Rab9 promoter act,SMN2 splice enh,ELG1 DNA repair,FLuc counter
Cc1ccc(/C=C/C(=O)Nc2ccccc2C(N)=O)o1,.,.,.,11.2µM,.,9.53µM
COc1cccc2[nH]c3c(N4CCC(C(N)=O)CC4)ncnc3c12,-,-,-,-,?,-
C=CCN=C1NN=C(c2ccc3c(c2)OCCO3)CS1,0.58µM,1µM,0.45µM,-,?,0.67µM
COc1ccc(-c2ccc(NS(=O)(=O)c3cccc(C)c3)cc2)nn1,.,.,.,.,.,-
O=C(O)CSc1nnc(-c2ccc(O)cc2)o1,.,.,.,-,.,?
CCN1CC(CN(C)Cc2cn(-c3ccc(C)cc3)nc2-c2ccc(F)cc2)CC1=O (centres undefined),-,-,-,.,-,?
CN(C)C=Nc1ccc(Cl)c(Cl)c1,-,-,-,.,-,-
O=C(COc1ccc(Cl)cc1Cl)NC(=O)N1CCCCC1,2.9µM,-,?,2.2µM,?,3.4µM
O=C(NCc1ccc(Cl)cc1)c1ccc(COCC(F)(F)F)o1,-,-,-,-,-,-
N=c1c(C(=O)NC2CCCCC2)cc2c(=O)n3ccccc3nc2n1Cc1ccco1,-,-,-,.,-,-
COc1ccc(Cl)cc1NC(=O)c1cc(-c2ccccc2O)n[nH]1,-,-,-,-,-,-
Cc1nc2scc(-c3ccccc3)c2c(=O)o1,-,-,-,-,?,-
Nc1nc2ccccc2n1/N=C/c1ccc2c(c1)OCO2,?,2µM,4µM,.,?,11µM
c1ccc(CN=C2NN=C(c3ccccc3)CS2)cc1,-,?,4.5µM,?,?,19µM
Cn1c(=O)oc2cc(S(=O)(=O)Nc3ccc(Cl)cc3)ccc21,-,-,-,.,-,-
C/C(=N\Oc1cccc(F)n1)c1ccc(Cl)cc1Cl,?,-,-,-,?,?
CCOC(=O)c1c(C)nc2c(c1-c1ccccc1)C(=O)CCC2,-,-,-,-,-,-
O=C(OCC(=O)N1CCc2ccccc21)c1ccccc1,?,-,-,-,?,9.5µM
CCOc1ccc(-n2cc(C(=O)Nc3cccc(Cl)c3)c3cc(OC)c(OC)cc3c2=O)cc1,-,-,-,-,?,-
Cc1cccc(C(=O)Nc2cccc(Br)c2)c1[N+](=O)[O-],-,-,-,.,-,?
O=C(CNC(=O)c1cccs1)OCC(=O)c1ccc(Cl)cc1,-,-,-,.,-,-
O=C(c1ccc(Cl)cc1)c1coc2ccc(O)cc12,-,?,?,-,?,3.8µM
Cc1ccccc1OCCC(=O)OCC(=O)NC(=O)c1ccccc1,-,-,-,.,-,-
COc1cccc(N=c2oc3ccccc3cc2-c2nc3ccccc3[nH]2)c1,?,3.16µM,1.58µM,15.8µM,?,9.53µM
COc1cc(C(=O)Nc2ccc3c(c2)nc(C)n3C)cc(OC)c1OC,?,-,-,.,?,21µM
SMILES,ELG1 genotox,NPC1 prom act,Rab9 promoter act,SMN2 splice enh,ELG1 DNA repair,FLuc counter
CCn1c(SCC(=O)Nc2nccs2)nnc1-c1ccc(S(=O)(=O)N2CCCCC2)cc1,-,-,-,.,21µM,-
Fc1ccc(N2CCN(C3=Nc4cccc5cccc3c45)CC2)cc1,-,-,-,-,?,15µM
CCC(=O)Nc1cccc(NC(=O)c2ccc(C)cc2Cl)c1,-,-,?,-,?,19µM
O=C(/C=C/c1ccco1)Nc1ccccc1N1CCCC1,-,-,-,-,-,-
CCS(=O)(=O)N1CCN(c2nc(-c3ccccc3)cs2)CC1,?,-,-,-,?,19µM
O=C(CN1CCN(Cc2ccccc2Cl)CC1)N/N=C/C=C/c1ccco1,-,-,-,.,-,-
COc1ccc(C(=O)NNC(=S)NC(=O)c2ccc(OC)cc2)cc1,-,-,-,.,-,-
COc1ccc(CC(=O)Nc2cccc(-c3nnc(-c4ccccc4)o3)c2)cc1OC,-,-,-,-,5.01µM,?
CC(=O)c1cccc(NC(=O)c2cc(-c3ccncc3)nc3ccccc23)c1,-,-,-,.,21µM,-
COc1ccc(-c2ccc(SCC(=O)NC3CCCCC3)nn2)cc1,?,?,2.2µM,.,?,1.7µM
CSCCC(NS(=O)(=O)c1ccc2c(c1)oc(=O)n2C)C(=O)Nc1ccc(F)c(Cl)c1 (centres undefined),.,.,.,.,.,-
O=C(CCCCl)Oc1ccc2cc(-c3ccc4ccccc4n3)c(=O)oc2c1,?,?,?,13µM,?,?
CC1=NN(c2ccccc2)C(=O)/C1=C\c1cc(C)n(C)c1C,-,-,-,.,?,7.6µM
O=C(c1cn(Cc2ccccc2)nc1-c1cccnc1)N1CCN(Cc2ccccc2)CC1,-,-,-,.,-,-
CNC(=O)c1nc(C)c(C2(C)CC(c3ccccc3)=NO2)s1 (centres undefined),-,-,-,.,-,-
C/C(=N\NC(=O)c1cc(Br)ccc1O)c1cccs1,?,2µM,3.5µM,18µM,?,11µM
COc1ccc(S(=O)(=O)Nc2cccc(-c3ccc(N4CCCC4)nn3)c2)cc1F,.,.,.,.,.,13µM
Cc1ccc(O)c(Nc2ncnc3ccccc23)c1,-,-,-,.,?,?
O=C(CCl)Nc1cccc(-c2cnc3ccccc3n2)c1,-,-,-,-,9.2µM,12µM
N#CCCn1cc(/C=N/NC(N)=S)c(-c2ccc(Br)cc2)n1,-,-,-,-,?,-
O=C(COC(=O)COc1ccccc1[N+](=O)[O-])NC1CCCCC1,-,-,-,.,-,-
COc1ccccc1C(=O)NNC(=O)c1ccccc1,8.2µM,2.51µM,?,.,?,9.53µM
O=C(COC(=O)c1cc(-c2ccccc2)nc2ccccc12)NC1CC1,-,.,.,.,-,.
O=C(O/N=C(/c1ccccc1)c1ccncc1)c1ccc(F)cc1,-,-,-,-,-,-
CCn1c(C)nc2cc(C(=O)N/N=C/c3ccc(O)c(O)c3O)ccc21,-,-,-,-,?,13µM
SMILES,ELG1 genotox,NPC1 prom act,Rab9 promoter act,SMN2 splice enh,ELG1 DNA repair,FLuc counter
COc1ccc2c(c1)O[C@@H](c1cccc(C(F)(F)F)c1)[C@H](OC(=O)NCc1ccc3c(c1)OCO3)C2=O,.,.,.,-,.,.
CC(C)C[C@H](NC(=O)Nc1ccccc1F)C(=O)O,-,-,-,-,-,-
CCn1c(/C=C/c2cccc([N+](=O)[O-])c2)nc2ccccc2c1=O,-,-,-,-,-,-
CC(=O)Nc1ccc(S(=O)(=O)NC2CC(=O)N(c3cccc(F)c3)C2)cc1 (centres undefined),-,-,-,.,-,-
CCOC(=O)c1cnc(-n2nc(C)cc2C)nc1NNc1nc(C)cc(C)n1,-,-,-,.,12µM,-
O=C(COc1ccc(Cl)cc1Cl)NC1CCSC1=O (centres undefined),16µM,?,3.5µM,?,?,11µM
CCOC(=O)N1CCN(C(=O)CCS(=O)(=O)c2ccc3c(c2)CC(C)N3C(=O)CC)CC1 (centres undefined),-,-,-,.,-,-

# Assay outcomes from PubChem BioAssay.
